Growth data for 13 compounds are collected here from PubChem BioAssay (NCI).

Compounds without any hit were thinned out: in the full panel of roughly 83,000, 20% have a hit.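 Cells were grown in 96-well plates and exposed to the test compound at a single concentration for 48 hours; results are reported as percent growth, with values below 10 considered active.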 A number with no mark means an inactive call. Active and inactive are the calls of the source.

Test systems include NCI-H23 lung; NCI-H226 lung; NCI-H322M lung; HOP-62 NSCLC; NCI-H460 lung; HOP-92 NSCLC; NCI-H522 lung; A549/ATCC NSCLC; 786-0 renal; COLO 205 colon.
Experiment in all cases: NCI-60 one-dose screen, 48 h (100 = growth as untreated, 0 = no growth, -100 = all killed)
Common to all, as to settings: 10 µM unless noted

`Nc1nc(N)c2c(n1)NC(c1sc(Cl)nc1Cl)CC(c1ccccc1)=N2` (stereo not given): the growth in the assay on NCI-H23 lung was 76.4%; in the assay with NCI-H226 lung it was 73.6%; in the assay with NCI-H322M lung it was 101%; in the assay on HOP-62 NSCLC, 41.9%; with NCI-H460 lung, 26.8%; in the assay with HOP-92 NSCLC, 48.7%. The growth with NCI-H522 lung is 9.11% (active); with A549/ATCC NSCLC, 43.1%; with 786-0 renal, 62%; with COLO 205 colon, 46.7%.

Regarding `CC(C)CC(NC(=O)C(CCCN=C(N)N)NC(=O)OCc1ccccc1)C(=O)NC(CNC(=O)/C=C/c1ccccc1)C(C)C` (stereo not given), the growth in the assay with NCI-H23 lung was 109%; in the assay with NCI-H226 lung it was 100%; in the assay on NCI-H322M lung it was 104%; in the assay with HOP-62 NSCLC it was 107%; in the assay on NCI-H460 lung, 108%; in the assay on HOP-92 NSCLC, 89.2%. The growth in the assay with NCI-H522 lung was 98.7%; in the assay with A549/ATCC NSCLC it was 108%; in the assay with 786-0 renal, 101%; in the assay with COLO 205 colon, 117%.

As to `COS(=O)(=O)CCN(CCOS(C)(=O)=O)S(C)(=O)=O`, the growth with NCI-H23 lung was 105%; with NCI-H226 lung it was 100%; in the assay on NCI-H322M lung, 108%; in the assay with HOP-62 NSCLC, 109%; in the assay on NCI-H460 lung, 101%; in the assay with HOP-92 NSCLC, 89.1%. Further, the growth with NCI-H522 lung is 78.2%; with A549/ATCC NSCLC, 90.1%; in the assay on 786-0 renal, 97.9%; with COLO 205 colon, 117%.

As to `O=C(NNC(=S)Nc1ccccc1)c1ccc(Nc2ncnc3c2cnn3-c2cccc(Br)c2)cc1`, the growth in the assay on NCI-H23 lung was 99.8%; in the assay with NCI-H226 lung it was 94.3%; in the assay with NCI-H322M lung, 95.5%; in the assay on HOP-62 NSCLC, 88%; in the assay on NCI-H460 lung, 112%; with HOP-92 NSCLC, 93.5%. Also, the growth in the assay on NCI-H522 lung is 88.6%; in the assay with A549/ATCC NSCLC, 112%; with 786-0 renal, 105%; with COLO 205 colon it was 103%.

Regarding `CCN(CC)CCCNc1cccc2c(C)cc(OC)nc12`, the growth in the assay with NCI-H23 lung was 90.5%; in the assay with NCI-H226 lung, 91%; in the assay on NCI-H322M lung, 93.6%; in the assay on HOP-62 NSCLC it was 98.8%; in the assay with NCI-H460 lung, 100%; in the assay on HOP-92 NSCLC, 58.4%. For the same compound, the growth with NCI-H522 lung is 87.5%; in the assay with A549/ATCC NSCLC, 94.8%; in the assay on 786-0 renal it was 94.6%; with COLO 205 colon, 87.4%.

In the case of `O=C1Nc2ccccc2/C1=C/c1c[nH]c2ccccc12`, the growth in the assay with NCI-H23 lung was 78.9%; in the assay with NCI-H226 lung, 83.4%; in the assay on NCI-H322M lung, 70.1%; in the assay on HOP-62 NSCLC, 66%; with NCI-H460 lung, 88.7%; in the assay with HOP-92 NSCLC, 65.2%. Besides, the growth is 88.7% in the assay on NCI-H522 lung, 77.3% in the assay with A549/ATCC NSCLC, 105% with 786-0 renal and 115% with COLO 205 colon.

As to `CC1=C(O)C(=O)C(c2c(C)cc(C)c(Br)c2C)=C(O)C1=O`, the growth in the assay on NCI-H23 lung was 40.7%; in the assay with NCI-H226 lung it was 83.3%; with NCI-H322M lung, 71.5%; in the assay on HOP-62 NSCLC, 69.9%; with NCI-H460 lung, 35.5%; with HOP-92 NSCLC, 83.7%. Besides, the growth in the assay on NCI-H522 lung was 66.8%; with A549/ATCC NSCLC it was 44.1%; in the assay on 786-0 renal it was 56.8%; with COLO 205 colon, 75.8%.

Regarding `O=C(/C=C/c1cn(-c2ccccc2)nc1-c1cccc(Nc2ccnc3cc(Cl)ccc23)c1)c1ccc2c(c1)OCO2`, the growth in the assay with NCI-H23 lung was 101%; in the assay with NCI-H226 lung it was 99.1%; in the assay with NCI-H322M lung, 86.2%; with HOP-62 NSCLC, 107%; in the assay with NCI-H460 lung, 102%; in the assay with HOP-92 NSCLC, 88.1%. For the same compound, the growth with NCI-H522 lung is 127%; in the assay on A549/ATCC NSCLC, 93.4%; in the assay with 786-0 renal, 99.8%; in the assay with COLO 205 colon, 102%.

Regarding `CC(C)(C)NC(=O)C(OC(=O)C1CCc2cc(F)ccc2O1)c1ccccc1Cl` (stereo not given), the growth was 93.5% with NCI-H23 lung; 95.6% in the assay with NCI-H226 lung; 95.6% in the assay with NCI-H322M lung; 94.4% in the assay with HOP-62 NSCLC; 104% with NCI-H460 lung; 89% with HOP-92 NSCLC. In addition, the growth with NCI-H522 lung is 82.4%; in the assay with A549/ATCC NSCLC, 98.6%; with 786-0 renal it was 100%; in the assay on COLO 205 colon, 130%.

`O=c1[nH]c2cc(Cl)c(Cl)cc2o1`: the growth with NCI-H23 lung is 108%; with NCI-H226 lung, 90.5%; in the assay with NCI-H322M lung it was 109%; in the assay with HOP-62 NSCLC, 96.8%; with NCI-H460 lung, 109%; in the assay on HOP-92 NSCLC it was 101%. In addition, the growth in the assay with NCI-H522 lung is 103%; in the assay with A549/ATCC NSCLC, 114%; in the assay on 786-0 renal, 97.1%; with COLO 205 colon, 123%.

Turning to `COc1cc(NCCCCC(C)N)c2nccc(C)c2c1` (stereo not given), the growth in the assay on NCI-H23 lung is 89.3%; in the assay on NCI-H226 lung, 93.2%; with NCI-H322M lung, 79.8%; in the assay with HOP-62 NSCLC it was 78.3%; with NCI-H460 lung it was 95.3%; in the assay on HOP-92 NSCLC, 46.5%. The growth was 90.7% in the assay with NCI-H522 lung, 101% in the assay on A549/ATCC NSCLC, 83.7% in the assay on 786-0 renal and 37% in the assay on COLO 205 colon.

As for `CCC(C)C1NC(=O)c2nc(oc2-c2ccccc2)-c2csc(n2)-c2csc(n2)-c2nc(oc2C)-c2coc(n2)CNC(=O)C(C(C)CC)NC1=O` (stereo not given), the growth in the assay on NCI-H23 lung was -68.2% (active); in the assay on NCI-H226 lung it was -55.8% (active); in the assay on NCI-H322M lung it was -98.9% (active); in the assay on HOP-62 NSCLC, -57% (active); in the assay with NCI-H460 lung, -81.4% (active); in the assay with HOP-92 NSCLC, -83.3% (active). The growth with NCI-H522 lung was -74.7% (active); in the assay with A549/ATCC NSCLC, -76.6% (active); in the assay on 786-0 renal it was -73.1% (active); in the assay with COLO 205 colon it was -77.3% (active).

As for `O=C(CCc1nc2sc3c(c2c(=O)[nH]1)CCC3)NCc1cn(-c2ccccc2)nc1-c1ccccc1`, the growth in the assay on NCI-H23 lung is 66.2%; in the assay with NCI-H226 lung, 92.2%; in the assay on NCI-H322M lung it was 92.8%; in the assay on HOP-62 NSCLC, 80.8%; in the assay on NCI-H460 lung, 1.28% (active); with HOP-92 NSCLC, 95.9%. The growth in the assay on NCI-H522 lung was 78.9%; with A549/ATCC NSCLC it was 16.5%; in the assay on 786-0 renal, 98.4%; with COLO 205 colon, 75.7%.
